PubChem BioAssay AID463173 (ICCB-Longwood Screening Facility, Harvard Medical School, 2010)
Among all 52,000 compounds or so, about 4,300 (8.3%) were called active. The sample as a whole holds a higher share of actives than the screen did. Values without a mark were called inactive. No stated cut-off is given here; in the data, active means survival mostly below about 52% (no sharp cut-off); inactive means mostly above about 56%.

Each compound was assayed on DeltatarO mutant (assay: growth inhibition of S. aureus wild type versus tarO mutant, primary screen, teichoic acid synthesis inhibitors, RN4220, OD600 (AID 463173)). Conditions: OD600, 18 h, stronger effect = lower value, screened at 18.75 µg/mL (by protocol).

Structure (SMILES)	survival
O=C(Nc1ccc(F)cc1F)c1c2c(nc3ccccc13)C(=O)N(C1CCCCC1)C2	81%
COc1ccc(N2CCN(CC(O)COc3ccc(C(C)(C)C)cc3)CC2)cc1 (stereo not given)	84%
Cc1ccc(Cl)cc1NC(=O)CCC(=O)N1CC(C)Sc2ccccc21 (stereo not given)	44% (active)
Cc1ccc(Cl)cc1NC(=O)C1CCN(C(=O)c2cnn(-c3ccccc3)c2-n2cccc2)CC1	71%
CCOc1cccc(C(=O)Nc2nnc(S(=O)(=O)N(C)c3ccc(C)cc3)s2)c1	75%
COc1cc(NC(=O)C2CCN(S(=O)(=O)c3ccc4c(c3)oc(=O)n4C)CC2)cc(OC)c1	102%
COC(=O)c1ccc(CSc2nc3c([nH]c4ccccc43)c(=O)n2-c2ccc(Cl)cc2)o1	112%
COc1ccc(CNC(=O)Cn2ncc3c(=O)oc4ccccc4c32)c(OC)c1	89%
COc1ccc(CCNC(=O)CN2C(=O)COc3ccccc32)cc1OC	126%
O=C(CCC1N=C2c3ccccc3N=C(SCc3cccc(Cl)c3)N2C1=O)NCCc1ccccc1 (stereo not given)	63%
Cc1cc(C)cc(NC(=O)Cn2cc(S(=O)(=O)NC(C)(C)C)c(S(=O)(=O)NC(C)(C)C)c2)c1	95%
COc1ccc(CNC(=O)CSc2n[nH]c(-c3ccc(OC)cc3)n2)cc1	-5% (active)
CCN(CCCNC(=O)c1cc2c(Cl)nc3ccccc3c2s1)Cc1ccccc1	94%
CCCCN(CCCC)CCNC(=O)CN1C(=O)CSc2ccc(S(=O)(=O)N3CCOCC3)cc21	92%
CCN1CCN(C(=O)c2cnn(-c3cccc(C)c3)c2C2CCN(C(=O)OC(C)(C)C)CC2)CC1	89%
CC1CCN(S(=O)(=O)c2cc(C(=O)N3CCN(c4ccccc4F)CC3)n(C)c2)CC1	70%
O=C(NCCCN1CCN(c2ccccc2)CC1)c1sc2ncccc2c1-n1cccc1	91%
CNC(=O)CSc1ncnc2sc3c(c12)CCCC3	80%
Cc1ccc(CNC(=O)Cn2c3ncccc3c(=O)n2-c2ccccc2)cc1	81%
O=C(CCCn1c2ccccc2c(=O)c2ccccc21)Nc1ccc(F)cc1Cl	51%
COc1ccc(CC(=O)Nc2ccc(-c3nc4ccccc4s3)cc2Cl)cc1	69%
Cc1cccc(N2CCN(C(=O)C3CCN(Cc4nc(-c5ccc(Cl)cc5)oc4C)CC3)CC2)c1C	60%
O=C1/C(=C/c2ccccc2O)CC/C1=C\c1ccccc1O	55% (active)

Structure (SMILES)	survival
CN(C(=O)CSc1nc2ccccc2n1Cc1cccc(C(F)(F)F)c1)c1ccccc1	66%
O=C(CN1CCN(c2ncccn2)CC1)N(Cc1ccccc1)c1ccc(F)cc1	78%
CCOC(=O)c1scc(-c2ccccc2)c1S(=O)(=O)Nc1ccc(N(C)C)cc1	86%
Cc1ccc(-c2noc(CN(C(=O)c3ccc(C(C)(C)C)cc3)C(C)C)n2)cc1	-4% (active)
CCc1ccccc1NC(=O)Nc1c[nH]c(=O)[nH]c1=O	75%
O=C(NCc1ccco1)C1CCC(N2C(=O)c3ccccc3C2=O)CC1 (stereo not given)	63%
O=C(NCCc1ccccc1)c1ccc2c(c1)N(Cc1ccc(F)cc1)C(=O)CS2	74%
CC1=C(C(=O)NCc2ccc(Cl)cc2)C2(CCC(C)CC2)OC1=O (stereo not given)	86%
COc1ccc(Cl)cc1NC(=O)Cn1ncc2c3ccccc3n(C)c2c1=O	135%
CCc1ccc(NCc2cc3cc4c(cc3n(CC(=O)Nc3ccc(Cl)cc3)c2=O)OCO4)cc1	135%
CCn1nc(CCC(=O)O)c2ccccc2c1=O	80%
CCCN1CC=C2C(C#N)=C(N)C(C#N)(C#N)C(c3ccc(OCC(N)=O)cc3)C2C1 (stereo not given)	81%
Cc1ccc(NC(=O)C(Cc2c[nH]c3ccccc23)NC(=O)OC(C)(C)C)c(C)c1 (stereo not given)	27% (active)
Cc1ccccc1OCCn1cc(C(=O)c2ccco2)c2ccccc21	44%
Cc1ccc(C(=O)Nc2ccc(S(=O)(=O)N(Cc3ccccc3)c3ccccc3)cc2)cc1	65%
Cc1ccc(S(=O)(=O)Nc2cc3c(cc2C)n(C)c(=O)c(=O)n3C)cc1	-2% (active)
CCS(=O)(=O)c1ncc(N(Cc2ccco2)Cc2sccc2C)c(C(=O)Nc2cc(C)ccc2C)n1	106%
Cc1cc(C)cc(-n2c(SCC(=O)Nc3ccc4c(c3)OCCO4)nc3c([nH]c4ccccc43)c2=O)c1	126%
Cc1ccc(NC(=O)CN2CCCN(Cc3ccccc3Cl)S2(=O)=O)c(C)c1	17% (active)
Cc1ccccc1Cn1c(CN2CCN(c3cc(Cl)ccc3C)CC2)nc2c1c(=O)[nH]c(=O)n2C	106%
Cn1c(/C(C#N)=C/C2CC=CCC2)nc2ccccc21 (stereo not given)	78%
Cc1ccccc1NC(=O)CCS(=O)(=O)c1cc(Br)cc2c1N(C(=O)C1CC1)CC2	96%
N#C/C(=C/c1ccccc1Cl)c1nc(-c2cc3ccccc3oc2=O)cs1	81%

Structure (SMILES)	survival
CCOc1ccc(C(=O)Nc2ccc(NC(=O)c3ccccc3)cc2)cc1Br	85%
Cc1nc(N)sc1C(C)(C)C	86%
CN(C)CCNC(=O)c1ccc(-n2c(-c3ccccc3)cc3c2CCCCC3)cc1	53%
CCOc1ccc(C(CC(=O)Nc2cc(C)c(Cl)cc2OC)N2Cc3ccccc3C2=O)cc1OC (stereo not given)	70%
Cc1cccc(CNC(=O)Cn2ccc3cc(S(=O)(=O)N4CCCCCC4)ccc32)c1	-5% (active)
COc1cccc(-n2cc(C(=O)NCc3ccccc3OC)c3ccccc3c2=O)c1	72%
CCOC(=O)c1cc2c(=O)n3ccccc3nc2n(C(C)C)c1=NC(=O)c1cc2ccccc2o1	25% (active)
CN(C)c1ccc(-c2nc3cnccn3c2Nc2cccc(C(F)(F)F)c2)cc1	83%
CN(Cc1ccc(F)cc1)S(=O)(=O)c1nnc(NC(=O)c2ccc(F)cc2)s1	81%
Fc1ccc(CNCCCSc2nnnn2-c2ccccc2)cc1	97%
Cc1sc(-n2cccc2)c(C(C)NC(=O)Nc2ccccc2Cl)c1C (stereo not given)	61%
CCc1ccc(S(=O)(=O)Nc2ccc3oc(C)c(C(=O)OCCOC)c3c2)cc1	32% (active)
O=C(/C=C/c1ccccc1)N1CCCC1=O	94%
CCCN1CCN(C(=O)Cn2ncc3c4ccccc4n(Cc4cccc(Cl)c4)c3c2=O)CC1	72%
CC(C)(C)c1ccc(C(=O)NCC(c2cccnc2)N2CCc3ccccc3C2)cc1 (stereo not given)	98%
CCCN1CC=C2C(C1)C(c1ccc(C(=O)OC)cc1)C(C#N)=C(N)C2(C#N)C#N (stereo not given)	51% (active)
CCCNC(=O)Cn1c(=O)n(CC2CCC(C(=O)NC)CC2)c(=O)c2sccc21 (stereo not given)	87%
COc1cc(/C=C(\C#N)C(=O)NCC2CCCO2)ccc1O (stereo not given)	83%
COc1ccc(C(=O)CN2CCN(S(=O)(=O)c3ccc(C(C)C)cc3)CC2)cc1	81%
CN(C)C(=O)Cn1nc(-c2ccccc2)c2ccccc2c1=O	92%
Cc1cc(-n2c(SCC(=O)NCc3ccccc3)nc3ccsc3c2=O)ccc1Cl	87%
COc1cccc(CNC(=O)c2[nH]c3cc(C)ccc3c2Sc2ccccc2)c1	83%
COCCn1c(SCC(=O)c2ccc(F)cc2)nc2cc(C(=O)NC3CCCC3)ccc2c1=O	94%

Structure (SMILES)	survival
CC(=O)Nc1cccc(-c2nnc(SCC(=O)c3ccc([N+](=O)[O-])cc3)o2)c1	130%
CCOc1cccc2sc(NC(=O)c3ccc(S(=O)(=O)N4CCCCC4C)cc3)nc12 (stereo not given)	37% (active)
COc1cccc(C2C=C(c3ccc(C)cc3)Nc3c(C(=O)Nc4ccc(F)cc4)cnn32)c1OC (stereo not given)	0% (active)
Cc1ccccc1C(=O)Nc1nnc(S(=O)(=O)N2CCCc3ccccc32)s1	96%
COc1cccc(-n2c(C)nc3c(cnn3-c3ccc(C)c(C)c3)c2=O)c1	50% (active)
COc1ccccc1CNC(=O)c1cc(S(=O)(=O)N2CCCCCC2)cn1C	113%
CCOC(=O)c1sc(NC(=O)c2cc(-c3ccc(F)cc3)on2)c(C(=O)OCC)c1C	65%
CCOC(=O)c1cnc2ccc(OC)cc2c1Nc1cccc(C(C)=O)c1	9% (active)
Cc1ccc(NC(=O)Nc2nnc(SCC(=O)Nc3ccc(F)cc3F)s2)cc1	102%
COC(=O)c1cc(Nc2nc3ccccc3nc2NS(=O)(=O)c2ccc(C)cc2)ccc1Cl	29% (active)
Cc1cccc(C)c1NC(=O)c1nc(S(C)(=O)=O)ncc1N(Cc1ccc(C(C)(C)C)cc1)Cc1ccco1	49%
CCn1c(SC)nnc1C1CCCN(Cc2ccccc2)C1 (stereo not given)	100%
O=C(Nc1nnc(S(=O)(=O)N2CCCCC2)s1)c1ccc(F)cc1	79%
O=C(CSc1nc2ccccc2n1CC(=O)Nc1ccc(F)cc1F)Nc1ccc(F)cc1	89%
CC1CCN(c2nc3ccc(C(=O)N4CCN(c5ccccc5)CC4)cc3s2)CC1	72%
CCOC(=O)Cc1ccc(NC(=O)NCc2cccn2Cc2ccccc2)cc1	-4% (active)
COc1ccc(-c2[nH]ncc2C(=O)NCc2cccc(Cl)c2)cc1	62%
COc1ccc(-c2nc3cc(C(C)C)ccc3o2)cc1NC(=O)c1ccccc1[N+](=O)[O-]	50%
CC1=C(C(=O)Nc2ccccc2)C(c2ccc[nH]2)n2ncnc2N1 (stereo not given)	20% (active)
Cc1ccc(-n2ncc(C(=O)Nc3ccc4c(c3)OCO4)c2C2CCN(C(=O)OC(C)(C)C)CC2)cc1	79%
Cc1cc(C)cc(N(C)S(=O)(=O)c2nnc(NC(=O)COc3ccc(Cl)cc3)s2)c1	80%
